Source: PubChem BioAssay (EPA / NIEHS)
Activity calls are given as the source filed them. Rule for the calls: active = hit-call score of the fitted dose curve at least 0.9, where 1 is the maximum; inactive = score below 0.9.

Tests used:
Conditions in all cases: mRNA level, 48 h; actives raise or lower the signal
[1] = read-out: Cyclin D1 (CCND1), CCND1 (gene 595); test: LTEA_HepaRG_CCND1: Life Technologies and Expression Analysis (LTEA) Assay for Cyclin D1 (CCND1) using HepaRG (AID 2283451)
In short: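 qRT-PCR (Fluidigm 96.96 array) read-out of transcript level, housekeeping-normalized (ACTB/GAPDH/POLR2A). HepaRG cells, 48 h chemical exposure, 8-point half-log series from 100 uM, 0.5% DMSO vehicle; gain or loss relative to DMSO baseline.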

[2] = read-out: catalase (CAT), CAT (gene 847); test: LTEA_HepaRG_CAT: Life Technologies and Expression Analysis (LTEA) Assay for catalase (CAT) using HepaRG (AID 2283452)
In short: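 Expression of CAT was quantified by TaqMan qRT-PCR with ACTB/GAPDH/POLR2A normalization after 48 h chemical exposure of HepaRG. Eight-point half-log series, top 100 uM, in 0.5% DMSO; gain or loss fitted against vehicle.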

[3] = read-out: flavin-containing dimethylaniline monooxygenases 3 (FMO3), FMO3 (gene 2328); test: LTEA_HepaRG_FMO3: Life Technologies and Expression Analysis (LTEA) Assay for flavin-containing dimethylaniline monooxygenases 3 (FMO3) using HepaRG (AID 2283453)
In short: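 HepaRG, 48 h exposure, 8-pt half-log series from 100 uM, 0.5% DMSO vehicle, duplicates; FMO3 transcript by Fluidigm TaqMan qRT-PCR, housekeeping-normalized; gain/loss fit vs DMSO.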

[4] = read-out: Cytochrome P450 (CYP1A1), CYP1A1 (gene 1543); test: LTEA_HepaRG_CYP1A1: Life Technologies and Expression Analysis (LTEA) Assay for Cytochrome P450 (CYP1A1) using HepaRG (AID 2283454)
In short: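 qRT-PCR read-out: CYP1A1 transcript normalized to three housekeeping genes, fitted bidirectionally against 0.5% DMSO vehicle baseline. Human HepaRG cells, 48 h chemical exposure, 8-point half-log series topping at 100 uM.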

[5] = read-out: CFLAR gene, CFLAR (gene 8837); test: LTEA_HepaRG_CFLAR: Life Technologies and Expression Analysis (LTEA) Assay for CFLAR gene using HepaRG (AID 2283455)
In short: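 HepaRG, 48 h exposure, 8-pt conc-response (100 uM top, half-log), 0.5% DMSO vehicle, duplicates. CFLAR expression by qRT-PCR; ACTB/GAPDH/POLR2A normalization; gain or loss fit vs DMSO baseline.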

[6] = read-out: Forkhead box O1 (FOXO1), FOXO1 (gene 2308); test: LTEA_HepaRG_FOXO1: Life Technologies and Expression Analysis (LTEA) Assay for Forkhead box O1 (FOXO1) using HepaRG (AID 2283456)
In short: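 Readout is FOXO1 transcript level by multiplexed qRT-PCR against three housekeeping genes, curve-fitted in both directions relative to 0.5% DMSO vehicle. Human HepaRG cultures received chemicals for 48 h, up to 100 uM in half-log steps.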

[7] = read-out: ABC Transporter (ABCB1), ABCB1 (gene 5243); test: LTEA_HepaRG_ABCB1: Life Technologies and Expression Analysis (LTEA) Assay for ABC Transporter (ABCB1) using HepaRG (AID 2283460)
In short: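 Expression of ABCB1 was quantified by qRT-PCR against three housekeeping genes after human HepaRG cultures received test chemicals for 48 hours. Concentrations spanned eight half-log steps topping at 100 uM in 0.5% DMSO; gain or loss of signal was fitted relative to vehicle.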

[8] = read-out: growth arrest and DNA damage 45 (GADD45B), GADD45B (gene 4616); test: LTEA_HepaRG_GADD45B: Life Technologies and Expression Analysis (LTEA) Assay for growth arrest and DNA damage 45 (GADD45B) using HepaRG (AID 2283461)
In short: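 qRT-PCR read-out (Fluidigm TaqMan, housekeeping-normalized) of mRNA change in human HepaRG cells after 48 h chemical exposure; 8-point curve, top 100 uM, half-log steps, 0.5% DMSO vehicle; gain or loss fitted relative to DMSO baseline.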

[9] = read-out: ABC Transporter (ABCC3), ABCC3 (gene 8714); test: LTEA_HepaRG_ABCC3: Life Technologies and Expression Analysis (LTEA) Assay for ABC Transporter (ABCC3) using HepaRG (AID 2283462)
In short: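 qRT-PCR read-out of ABCC3 transcript, normalized to three housekeeping genes (ACTB, GAPDH, POLR2A), after 48 h chemical exposure of human HepaRG cells. Eight half-log concentrations, highest 100 uM, in 0.5% DMSO; gain or loss fitted relative to DMSO baseline.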

[10] = read-out: ABC Transporter (ABCB11), ABCB11 (gene 8647); test: LTEA_HepaRG_ABCB11: Life Technologies and Expression Analysis (LTEA) Assay for ABC Transporter (ABCB11) using HepaRG (AID 2283463)
In short: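 ABCB11 transcript levels are read by Fluidigm TaqMan qRT-PCR after 48 h chemical treatment of human HepaRG cells. Concentrations span 100 uM downward in half-log steps with 0.5% DMSO; gain or loss is fitted against DMSO controls.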

[11] = read-out: ABC Transporter (ABCC2), ABCC2 (gene 1244); test: LTEA_HepaRG_ABCC2: Life Technologies and Expression Analysis (LTEA) Assay for ABC Transporter (ABCC2) using HepaRG (AID 2283464)
In short: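 qRT-PCR (TaqMan, Fluidigm array) read-out of ABCC2 mRNA, normalized to three housekeeping genes. Differentiated HepaRG cells were treated 48 h in serum-free induction medium with 8-point half-log series from 100 uM in 0.5% DMSO; curves fitted bidirectionally relative to DMSO.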

[12] = read-out: Broad substrate specificity ATP-binding cassette transporter ABCG2 (Homo sapiens) (UniProt Q9UNQ0); test: LTEA_HepaRG_ABCG2: Life Technologies and Expression Analysis (LTEA) Assay for ABC Transporter (ABCG2) using HepaRG (AID 2283465)
In short: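 Read-out is ABCG2 mRNA induction or loss quantified by qRT-PCR after 48 h chemical treatment of human HepaRG cells, normalized to three housekeeping genes. Concentrations reached 100 uM top in half-log steps; fitting was bidirectional against 0.5% DMSO.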

[13] = read-out: ATP-citrate lyase (ACLY), ACLY (gene 47); test: LTEA_HepaRG_ACLY: Life Technologies and Expression Analysis (LTEA) Assay for ATP-citrate lyase (ACLY) using HepaRG (AID 2283466)
In short: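 HepaRG, 48 h exposure, 8-pt half-log dilutions (top 100 uM), 0.5% DMSO. Readout: ACLY mRNA, TaqMan qRT-PCR, housekeeping-normalized (ACTB/GAPDH/POLR2A). Bidirectional curve fit vs DMSO.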

[14] = read-out: Peroxisomal acyl-coenzyme A oxidase 1 (ACOX1) gene, ACOX1 (gene 51); test: LTEA_HepaRG_ACOX1: Life Technologies and Expression Analysis (LTEA) Assay for Peroxisomal acyl-coenzyme A oxidase 1 (ACOX1) gene using HepaRG (AID 2283467)
In short: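 Measured by qRT-PCR against three housekeeping genes: ACOX1 transcript change in human HepaRG cells after 48 h dosing. Concentrations ran up to 100 uM in half-log steps. Curves were fitted bidirectionally relative to 0.5% DMSO.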

[15] = read-out: Bcl-2 (BAD) gene, BAD (gene 572); test: LTEA_HepaRG_BAD: Life Technologies and Expression Analysis (LTEA) Assay for Bcl-2 (BAD) gene using HepaRG (AID 2283469)
In short: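 BAD transcript change, measured by qRT-PCR against three housekeeping genes and fitted in both directions relative to 0.5% DMSO, after 48 h chemical treatment of human HepaRG liver cells at concentrations up to 100 uM.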

[16] = read-out: growth arrest and DNA damage 45 (GADD45A), GADD45A (gene 1647); test: LTEA_HepaRG_GADD45A: Life Technologies and Expression Analysis (LTEA) Assay for growth arrest and DNA damage 45 (GADD45A) using HepaRG (AID 2283458)
In short: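 Human HepaRG liver cells are treated in duplicate for 48 h with chemicals in 0.5% DMSO, highest concentration 100 uM. Expression is read by qRT-PCR and analyzed in both directions against vehicle.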

[17] = read-out: Forkhead box O3 (FOXO3), FOXO3 (gene 2309); test: LTEA_HepaRG_FOXO3: Life Technologies and Expression Analysis (LTEA) Assay for Forkhead box O3 (FOXO3) using HepaRG (AID 2283459)
In short: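 HepaRG, 48 h post-dose; 8 conc., half-log from 100 uM, 0.5% DMSO, duplicates; serum-free induction medium. Readout: FOXO3 mRNA, TaqMan qRT-PCR, housekeeping-normalized. Bidirectional curve fit vs DMSO baseline.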

[18] = read-out: Alkaline Phosphatase, Placental (ALPP) gene, ALPP (gene 250); test: LTEA_HepaRG_ALPP: Life Technologies and Expression Analysis (LTEA) Assay for Alkaline Phosphatase, Placental (ALPP) gene using HepaRG (AID 2283468)
In short: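 qRT-PCR readout of ALPP mRNA (Fluidigm TaqMan), normalized to ACTB/GAPDH/POLR2A, after 48 h chemical exposure of HepaRG cells; 8-point half-log series, top 100 uM, 0.5% DMSO vehicle. Bidirectional curve fit versus DMSO baseline.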

Measured: AC50

Chain of Broad substrate specificity ATP-binding cassette transporter ABCG2 (Homo sapiens) (Q9UNQ0 whole entry, looked up): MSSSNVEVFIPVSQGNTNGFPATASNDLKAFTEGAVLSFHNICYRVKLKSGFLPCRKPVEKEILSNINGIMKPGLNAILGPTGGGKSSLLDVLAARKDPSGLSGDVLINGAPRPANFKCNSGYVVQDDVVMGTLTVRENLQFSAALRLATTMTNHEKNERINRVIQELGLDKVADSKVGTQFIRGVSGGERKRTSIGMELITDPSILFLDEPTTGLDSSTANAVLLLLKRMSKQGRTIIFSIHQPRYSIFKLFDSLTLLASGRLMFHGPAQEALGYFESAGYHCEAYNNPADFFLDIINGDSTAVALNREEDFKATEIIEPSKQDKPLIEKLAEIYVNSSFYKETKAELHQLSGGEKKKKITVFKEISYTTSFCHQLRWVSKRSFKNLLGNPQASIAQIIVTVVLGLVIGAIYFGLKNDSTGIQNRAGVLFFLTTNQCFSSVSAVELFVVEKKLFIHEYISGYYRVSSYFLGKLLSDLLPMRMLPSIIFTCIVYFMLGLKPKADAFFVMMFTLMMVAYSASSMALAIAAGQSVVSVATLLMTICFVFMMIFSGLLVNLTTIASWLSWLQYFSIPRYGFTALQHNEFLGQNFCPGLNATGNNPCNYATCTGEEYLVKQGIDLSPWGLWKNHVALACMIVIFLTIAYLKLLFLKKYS

COCC(C)N(C(=O)CCl)c1c(C)csc1C (centres undefined)
active: [4] 50 µM | [8] 74.1 µM | [10] 50 µM | [11] 32.6 µM
not listed: [16] | [17] | [18]
inactive: all other assays above

CC(C)N1C(=O)c2ccccc2NS1(=O)=O
not listed: [18]
inactive: all other assays above

CCSC(=O)N1CCCCCC1
not listed: [16]
inactive: all other assays above

Cc1c(COC(=O)[C@@H]2[C@H](/C=C(\Cl)C(F)(F)F)C2(C)C)cccc1-c1ccccc1
active: [4] 33.6 µM | [7] 28.3 µM | [12] 50 µM
not listed: [17]
inactive: all other assays above

Nc1cnn(-c2ccccc2)c(=O)c1Cl
active: [4] 71.7 µM
not listed: [16] | [18]
inactive: all other assays above

C=CCOC(=O)C(C)(C)OC(=O)c1cc(-n2c(=O)cc(C(F)(F)F)n(C)c2=O)ccc1Cl
not listed: [16] | [17]
inactive: all other assays above

CCOc1nc(F)cc2nc(S(=O)(=O)Nc3c(Cl)cccc3Cl)nn12
active: [10] 41.7 µM | [11] 7.91 µM
not listed: [17] | [18]
inactive: all other assays above
